In PubChem BioAssay (NCATS):
Records with an inconclusive call do not appear. The call rests on the fitted dose curve; in most records, active means well fitted curve in either direction with a large enough effect (not every such curve was filed as active); inconclusive means small, poorly fitted or top-dose-only effect, or another doubt; inactive means flat fitted curve, though single readings scatter.

test: Stat Signaling Pathway (AID 446); details: ME-180 (cervical carcinoma) SIE beta-lactamase reporter, IL-6 stimulated, 5 h; at 17.2 µM (top of the series) unless noted;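 further: ME-180 cervical cancer cells given 40 pM IL-6 alongside compound; SIE-controlled beta-lactamase reporter measured as 460/530 nm FRET emission ratio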
How it was run: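 Normalization used AC90 stimulation (300 pM IL-6) and AC90 inhibition (125 nM pan-JAK inhibitor at 40 pM IL-6). The underlying signal is SIE-driven beta-lactamase in ME-180 cells after 5 h IL-6 exposure with compound.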
On the % scale 0 is the no-effect control and ±100 the full control effect.

activity, negative = inhibition, inactive:
Cc1cc(OCC(=O)Nn2cnnc2)ccc1Br 4.67%, COc1ccc(NCc2cc3ccccc3[nH]c2=O)cc1 1.46%, O=C(Nc1ccccn1)c1ccc(=O)[nH]n1 1.32%, COn1c(=S)[nH]c2ccccc2c1=O 8.68%, Cc1c2c([n+]3n1CCC3)CC(C)(C)CC2=O 11.2%, CCOc1ccc(C2C(C(=O)c3ccc(C)o3)=C(O)C(=O)N2CCCN(CC)CC)cc1 (configuration not stated) 6.24%, O/N=C(\c1ccc2c(c1)OCCO2)C1CCCCC1 -14%, CCOC(=O)c1[nH]c2ccc(Br)cc2c1NC(=O)CCN1CCN(C(=O)OCC)CC1 -26.2%, O=C1OC(Nc2ccc(Br)cn2)c2ccccc21 (configuration not stated) 3.14%, CCOC(=O)C1(c2nc(N)cs2)COC(=O)C1 (configuration not stated) 2.25%, Cc1cc2c(c(=O)o1)C(Cc1ccccc1)C(C#N)=C(N)O2 (configuration not stated) -12.4%, O=C(c1ccccc1)c1cc(-c2ccccc2)on1 -7.84%, CCCSc1nc(C)c(CC(=O)OCC)c(=O)[nH]1 -2.57%, Nn1c(SCC(=O)Nc2ccc3c(c2)OCCO3)nnc1C(F)(F)F 9.15%, CCOC(=O)c1c(N)sc2c1CCC1C(=O)N(C3CCCCC3)C(=O)C21 (configuration not stated) -6.61%, O=C(NCc1cccnc1)NC(C(F)(F)F)C(F)(F)F 8.58%, COC(=O)c1[nH]c(C)c(/C(O)=C2\C(=O)C(=O)N(CCN3CCOCC3)C2c2cccnc2)c1C (configuration not stated) 2.79%
